Drawing on PubChem BioAssay, this text covers composite z-score and z-score for 17 molecules.

Assay [1] deals with Human papillomavirus type 1a protein E7 (residues 44-93). As to the kind of experiment: HPV1a E7 fragment binders on microarrays, primary screen, biochemical, small-molecule microarray, residues 44-93, 635 nm fluorescence (AID 1108).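 Also: E7 fragment applied at 1 µg/mL in TBST for 1 h at 4 C; score combines spot fluorescence with its signal to noise ratio.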 The following applies: small-molecule microarray binding, fluorescence 635 nm; higher = more signal.
The nature of assay [2]: modulators of HCV replicon luciferase signal, primary screen, HCV replication inhibitor project, Huh7 cells, luciferase reporter (AID 1109).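 Also: huh7 hepatoma cells harbouring a luciferase neomycin HCV replicon reporter; luciferase luminescence as measure of HCV replicon replication; test concentration not given here.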 As to conditions: 48 h, higher = more signal.
Assay [3] has as its target Left-right determination factor 2 (Homo sapiens) (UniProt O00292). The assay can be described thus: LEFTY2 binders on small-molecule microarrays, primary screen, biochemical, small-molecule microarray, 635 nm fluorescence scan (AID 1110). The following applies: LEFTY2 binding, higher = more signal.
The target of assay [4] is Calmodulin-1 (Homo sapiens) (UniProt P0DP23). As to the kind of experiment: CALM1 binders on microarrays, EGTA buffer, profiling panel, biochemical, small-molecule microarray, Cy5-labelled CALM1 (AID 1111).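 Also: labelled calmodulin applied in Tris saline Tween buffer holding calcium plus EGTA and DTT.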 The following applies: Cy5-CALM1 binding fluorescence, higher = more signal.
For assay [5] the target is unchanged. As to the kind of experiment: calcium-bound CALM1 binders on microarrays, profiling panel, artefact control for SMM control-protein annotation, biochemical, small-molecule microarray, Cy5-labelled CALM1, plus calcium (AID 1112).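 Also: score merges spot fluorescence with signal to noise from triplicate slides.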 As to conditions: Cy5-CALM1 binding fluorescence, higher = more signal.
Assay [6] in a line: small-molecule microarray binders of probe aWnt5a, primary screen, biochemical, biotinylated probe, 635/667 nm fluorescence (AID 1113).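 Also: score merges 667 nm fluorescence intensity with signal-to-noise per printed feature.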 As to conditions: higher = more signal.
Assay [7] can be described thus: small-molecule microarray binders of probe aShh, primary screen, biochemical, biotinylated probe, 635/667 nm fluorescence (AID 1114).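 Also: probe is biotin-labelled aShh protein from a stem cell growth factor screen; measures binding of labelled protein to compounds printed on the slide; score merges feature fluorescence at 667 nm with signal-to-noise.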 As to conditions: higher = more signal.
Assay [8] in a line: small-molecule microarray binders of probe aNog, primary screen, biochemical, biotinylated probe, 635/667 nm fluorescence (AID 1115).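 Also: probe is biotinylated aNog protein used at 0.15 µg/mL for 1 h at 4 C; z-score combines 667 nm fluorescence of each spot with its signal to noise.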 The following applies: higher = more signal.
Assay [9] addresses Torsin-1A-interacting protein 1 (Homo sapiens) (UniProt Q5JTV8). The assay can be described thus: LAP1 binders from COS7 cell lysate, primary screen, small-molecule microarray, 635/667 nm fluorescence (AID 1116). As to conditions: COS7-hLAP1 lysate binding, 635 nm fluorescence, higher = more signal.
The target of assay [10] is Alpha-bungarotoxin (Bungarus multicinctus) (UniProt P60615). The assay can be described thus: alpha-bungarotoxin binders on microarray, profiling panel, artefact control for SMM control protein annotation, biochemical, small-molecule microarray, Alexa647 label, 635/667 nm fluorescence (AID 1117). As to conditions: alpha-BTX-A647 binding fluorescence, higher = more signal.
Alpha-bungarotoxin (Bungarus multicinctus), sequence (P60615 whole entry, looked up): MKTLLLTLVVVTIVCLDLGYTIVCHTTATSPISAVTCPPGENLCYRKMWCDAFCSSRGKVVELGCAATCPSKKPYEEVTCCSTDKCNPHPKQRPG

Torsin-1A-interacting protein 1 (Homo sapiens), sequence (Q5JTV8 whole entry, looked up): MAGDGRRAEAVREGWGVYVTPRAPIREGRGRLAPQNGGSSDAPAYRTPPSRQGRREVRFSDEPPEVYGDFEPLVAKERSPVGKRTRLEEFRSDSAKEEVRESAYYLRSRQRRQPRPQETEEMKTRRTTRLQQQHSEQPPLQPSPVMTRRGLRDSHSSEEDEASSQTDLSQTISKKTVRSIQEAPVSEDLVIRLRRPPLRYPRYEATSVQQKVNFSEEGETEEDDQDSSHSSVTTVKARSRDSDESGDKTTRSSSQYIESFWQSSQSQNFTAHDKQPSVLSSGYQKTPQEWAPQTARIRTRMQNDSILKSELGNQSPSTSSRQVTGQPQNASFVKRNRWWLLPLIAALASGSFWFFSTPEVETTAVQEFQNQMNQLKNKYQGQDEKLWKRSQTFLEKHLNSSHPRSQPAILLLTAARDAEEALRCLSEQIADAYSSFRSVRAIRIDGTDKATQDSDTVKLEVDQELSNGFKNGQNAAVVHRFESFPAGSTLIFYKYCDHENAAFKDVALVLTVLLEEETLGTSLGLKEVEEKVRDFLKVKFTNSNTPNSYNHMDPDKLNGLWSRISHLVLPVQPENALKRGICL
Left-right determination factor 2 (Homo sapiens), sequence (O00292 whole entry, looked up): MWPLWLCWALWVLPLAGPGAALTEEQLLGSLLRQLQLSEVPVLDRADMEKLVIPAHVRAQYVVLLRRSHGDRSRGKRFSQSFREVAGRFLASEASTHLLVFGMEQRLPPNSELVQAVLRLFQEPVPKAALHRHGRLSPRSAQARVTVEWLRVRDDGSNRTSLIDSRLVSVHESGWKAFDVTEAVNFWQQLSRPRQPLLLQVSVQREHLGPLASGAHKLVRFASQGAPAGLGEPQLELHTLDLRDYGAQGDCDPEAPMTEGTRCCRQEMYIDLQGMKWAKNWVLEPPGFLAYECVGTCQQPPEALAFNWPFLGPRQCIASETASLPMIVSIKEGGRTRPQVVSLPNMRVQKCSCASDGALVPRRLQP

For the molecule `CCCNC(=O)[C@@]1(Sc2ccc(C)cc2)CC(=O)N(Cc2ccccc2Cl)[C@@H]1c1ccc(CO)cc1I`, the composite z-score in [1] is 0.135; in [3], -1.4; in [4], 0.284; in assay [5] it was 0.321; in assay [6], -0.129; in assay [7], -0.132. Also, the values for the composite z-score in assay [8], in assay [9] and in assay [10] were 1.91, -0.0631 and 0.461, respectively. In [2], this molecule registered a z-score of -2.17.

Consider `CC1CC/C=C\[C@H]2OC34C=CCN(Cc5ccccc5)C(=O)[C@H]3N(CCCCCCO)C(=O)[C@@H]4C2C(=O)O1` (stereo not given in full), for which the composite z-score in assay [1] was -0.504; in assay [3] it was -1.26; in assay [4], 0.284; in assay [5], 0.636; in assay [6], -0.12; in assay [7] it was -0.0146. The values for the composite z-score in [8], in assay [9] and in [10] were -0.0007, 2.32 and -1.2, respectively. This molecule also came in with a z-score in assay [2] of -0.117.

Turning to `CC(=O)c1ccc(C(O)C2C=CC3C(=O)N(c4ccccc4)C(=O)C3N2Nc2ccc(C(C)C)cc2)cc1` (stereo not given), the composite z-score is 0.637 in assay [1]; 0.438 in assay [3]; 0.889 in [4]; 0.0603 in [5]; -0.0519 in [6]; 0.0278 in assay [7]. Also, the composite z-score in assay [8] turned out to be 1.7; in assay [9] it was 0.415; in assay [10] it was 0.859. The z-score in assay [2] is -0.674.

On to `C=CCC(OC(C)=O)[C@@H]1[C@@H](N(Cc2cccc3ccccc23)C(=O)Cc2ccc(OC)cc2)c2cc(OCCCO)ccc2N1C(=O)Cc1ccc2ccccc2c1` (stereo not given in full), for which the composite z-score was 0.415 in assay [1]; -0.102 in assay [3]; 0.0895 in assay [4]; 0.316 in [5]; -0.216 in [6]; -0.138 in assay [7]. The composite z-score in [8] was -0.308; in assay [9], -0.0234; in assay [10], 0.14. Also, the z-score in assay [2] stood at 0.24.

Consider `O=C1N(CCS(=O)(=O)c2ccccc2)c2ccccc2C[C@]12N=C(c1ccc(OCCCO)cc1)O[C@@H]2c1ccccc1`, for which the composite z-score in [1] is 1.42; in [3], 0.845; in [4], 2.28; in assay [5], 0.565; in [6], 0.0704; in [7], -0.0146. For the same molecule, the composite z-score worked out at 0.217 in assay [8], 1.93 in assay [9] and 1.91 in assay [10]. The z-score in [2] is -1.74.

For `CO[C@H]1O[C@H](CO)[C@@H](OC(=O)Nc2ccccc2-c2ccccc2)[C@H](OC(=O)Nc2ccccc2)[C@H]1OC(=O)Nc1ccccc1`, the composite z-score was 0.922 in assay [1]; 0.732 in assay [3]; 1.27 in [4]; -0.144 in assay [5]; 0.169 in assay [6]; 0.269 in assay [7]. Further, the composite z-score in [8] worked out at 0.225; in assay [9], 1.07; in [10], 1.64. For the same molecule, in [2], the z-score was -2.49.

Consider `O=C1c2ccccc2[C@@]2(Cc3ccccc3N(Cc3ccccc3)C2=O)[C@H](c2ccc(CO)cc2)N1Cc1ccccc1Cl`, for which the composite z-score in assay [1] is -0.728; in [3], -0.44; in assay [4], -0.223; in [5], 0.306; in assay [6] it was -0.202; in assay [7], -0.412. The composite z-score in assay [8] was 0.105; in [9] it was -0.881; in assay [10], -0.0792. For the same molecule, in assay [2], the z-score is 0.0868.

`COCCCN1C(=O)[C@@]2(c3ccc([N+](=O)[O-])cc3)CC(=O)N(CC34CC5CC(CC(C5)C3)C4)[C@@H]2c2ccc(CO)cc21`: the composite z-score in [1] is 0.372; in assay [3], -0.407; in assay [4] it was -0.226; in [5], -0.406; in assay [6] it was -0.096; in [7], -0.291. Also, the composite z-score in [8] was -0.461; in assay [9] it was -0.507; in assay [10] it was 0.241. The molecule further yielded a z-score in [2] of -0.445.

In the case of `COCC(=C=CC[C@H](O)c1ccccc1OCCO)C[C@H](O)COCc1ccccc1`, the composite z-score was 1.2 in assay [1]; 0.0832 in assay [3]; 0.324 in assay [4]; -0.678 in assay [5]; -0.0685 in [6]; 0.275 in [7]. Also, the composite z-score in assay [8] was 0.589; in assay [9], 1.36; in assay [10], -0.346. Moreover, in [2], the z-score was -1.51.

For the molecule `COC(=O)[C@]1(Cc2ccccc2)N=C(c2ccc(OCCCO)cc2)O[C@@H]1c1ccccc1CN=[N+]=[N-]`, the composite z-score in [1] is 1.37; in [3], -0.383; in [4] it was 0.63; in assay [5], -0.293; in assay [6] it was -0.0944; in assay [7] it was 0.0796. In addition, the values for the composite z-score in assay [8], in [9] and in assay [10] were 0.537, 1.11 and 1.01, respectively. This molecule also had a z-score in [2] of -3.37.

For the molecule `C[N+](C)(C)CCCC[C@@H]1NC(=O)[C@H]2C[C@@H](C(=O)NCCCCCNC(=O)CS)[C@@H](c3cccc(OCCO)c3)N2C1=O`, the composite z-score is -0.0364 in assay [1]; -0.259 in [3]; -0.0728 in [4]; 0.297 in assay [5]; -0.103 in assay [6]; -0.0626 in assay [7]. Also, the results for the composite z-score in [8], in assay [9] and in assay [10] were -0.234, 0.707 and -0.307, respectively. Also, the z-score in assay [2] is -0.709.

`O=C1O[C@H](c2ccccc2)[C@H](c2ccccc2)N2[C@H]1[C@@H](C(=O)O)[C@]1(C(=O)Nc3ccc(C#CCCO)cc31)[C@H]2c1ccc(OCCO)cc1`: the composite z-score in assay [1] was 1.12; in assay [3], 0.453; in assay [4], 1.05; in assay [5], 0.532; in assay [6], -0.0472; in assay [7] it was -0.0769. In addition, the composite z-score in assay [8] came out at 0.133; in [9], 1.65; in assay [10], 2.47. Further, in [2], the z-score was -0.534.

Take `COc1ccc([Si](C)(C)[C@H]2[C@H](CCO)O[C@@]3(C(=O)N(Cc4ccc(NC(=O)[C@H](C)O)cc4)c4ccccc43)[C@@H]2C)cc1`: the composite z-score in assay [1] is 1.42; in [3], 0.378; in [4], 1.19; in assay [5], 0.0314; in assay [6], -0.105; in assay [7] it was 0.318. In addition, the composite z-score in assay [8] was determined as 0.686; in assay [9] it was 0.989; in assay [10], 1.24. The molecule further returned a z-score in assay [2] of -5.22.

With `COc1ccccc1CN1C(=O)c2ccccc2[C@](Cc2ccccc2I)(C(=O)NCC(C)C)[C@@H]1c1ccc(CO)cc1`, the composite z-score is -0.237 in assay [1]; -1.25 in assay [3]; -0.313 in assay [4]; -0.18 in assay [5]; -0.0529 in assay [6]; -0.0243 in [7]. Also, the results for the composite z-score in [8], in [9] and in assay [10] were 0.215, 0.078 and 0.237, respectively. The z-score in assay [2] was -0.921.

Turning to `C=CCOC(=O)[C@H]1[C@@H]2C(=O)O[C@@H](c3ccccc3)[C@@H](c3ccccc3)N2[C@@H](c2ccc(OCCOC(=O)[C@H]3C[C@H]4C(=O)N[C@@H](CC(C)C)C(=O)N4[C@H]3c3ccc(O)cc3)cc2)[C@]12C(=O)Nc1ccccc12`, the composite z-score is 1.42 in [1]; 1.44 in assay [3]; 0.538 in [4]; -0.273 in [5]; 0.0919 in assay [6]; -0.066 in assay [7]. Also, the values for the composite z-score in assay [8], in assay [9] and in assay [10] were -0.582, 1.78 and 1.52, respectively. In addition, in [2], the z-score is -1.75.

Regarding `COc1ccc(C(=O)Nc2cccc(CN3C(=O)[C@@]4(O[C@@H](CC(=O)N5CCC[C@H]5CO)[C@H]([Si](C)(C)c5ccc(OC)cc5)[C@H]4C)c4ccccc43)c2)cc1`, the composite z-score is 0.843 in [1]; 0.801 in assay [3]; 1.26 in assay [4]; 0.78 in [5]; -0.0643 in assay [6]; -0.142 in [7]. The composite z-score in [8] was -0.138; in assay [9], 1.72; in assay [10] it was 2.08. The molecule also returned a z-score in assay [2] of -3.13.

For the molecule `COCCOC(=O)N1C(=O)[C@@]2(c3cc(C#CCNC(N)=O)ccc31)[C@H](C(=O)Nc1nc3ccccc3s1)[C@H]1C(=O)O[C@H](c3ccccc3)[C@H](c3ccccc3)N1[C@@H]2c1ccccc1OCCO`, the composite z-score in assay [1] is 0.629; in [3], 0.685; in assay [4], 0.567; in assay [5], 0.132; in assay [6], -0.0405; in assay [7] it was 0.142. Also, the composite z-score in assay [8] worked out at 0.355; in assay [9], 1.05; in [10] it was 0.771. The molecule further had a z-score in assay [2] of -1.22.
